# The full list was thinned out, with hits kept by preference.
# Pf apPOL block: Pf-apPOL DNA polymerase inhibition; Recombinant Pf-apPOL, molecular beacon fluorescence, 1.5 h; inhibition, % at 10 µM; 0.25% of 210,000 active; AID 1794808
# mHTT CaM bind: disrupts binding of mutant huntingtin to calmodulin | P42858 | AlphaScreen His-mHTT/GST-CaM binding, luminescence | inhibition, % at 15 µM | 3.6% of 190,000 active | AID 1671202;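 note: 0% = both proteins with DMSO and 100% = one protein alone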
# The depositor's hits bear a star; nt = no result given. Cut-off read from the data, not from the text of the source: active = inhibition above about 50%; inactive = the rest.
SMILES,Pf apPOL block,mHTT CaM bind
O=C(Nc1cccc2ccc(-n3ccnc3)nc12)c1ccc2c(c1)OCO2,0,-10
CCc1ccc(C2=C/C(=C\c3ccc(C)o3)C(=O)O2)cc1,7,69*
CCOc1cc(C2Nc3ccccc3NC3=C2C(=O)CC(c2cccs2)C3)cc(Cl)c1O (configuration not stated),-12,28
COc1ccc(-c2[nH]ncc2-c2cnn(-c3ccccc3)c2)c(O)c1C,3,17
c1cc(-c2noc(-c3cccc4[nH]ccc34)n2)cc(-c2ccn[nH]2)c1,4,62*
O=S(=O)(N=C1SCCS1)c1ccccc1,-14,-1
Cc1c(Cl)cccc1S(=O)(=O)N1CCCC(C)(C(=O)NCc2ccccc2)C1 (configuration not stated),-4,65*
Cc1ccc(/C=C2/C(=N)N3C(SCC(C)C)=NSC3=NC2=O)o1,-17,-3
COc1cccc(NC(=O)Cn2cnc3c(c2=O)CCN(Cc2ccccc2)C3)c1,-1,16
O=C(NCCSCc1ccco1)c1ccc(CN2CCc3ccccc3C2)cc1,-4,7
O=C(C1CCCC1)N1CCCC(c2ccnc(Nc3cccc(F)c3)n2)C1 (configuration not stated),-7,13
Cc1ccc(-n2cc(-c3ccc(Br)cc3)[nH]c2=O)cc1F,4,8
COc1ccc(/C=C2\SC(=O)N(CN3CCOCC3)C2=O)c(OC)c1,-1,28
CC1CCCN(S(=O)(=O)c2ccc3[nH]c4c(c3c2)CCCC4)C1 (configuration not stated),0,63*
CS(=O)(=O)c1ccc2nc(NC(=O)C3CCCN3S(C)(=O)=O)sc2c1 (configuration not stated),-4,-18
COc1cccc(/C=C2\CS/C(=C\c3cccc(OC)c3OC)C2=O)c1OC,-4,53*
CCN1CCn2c(nc3cc(C(=O)Nc4ccc(F)c(F)c4)ccc32)C1=O,1,-5
COc1ccc(-c2nc3scc(CCNC(=O)c4ccco4)n3n2)cc1OC,13,0
Cc1cccc(CNC(=O)c2nn(C)c3c2CN(C(=O)c2cccc(F)c2)CC3)c1,-6,71*
CC(C)COC(=O)C(C)Sc1n[nH]c(=O)[nH]c1=O (configuration not stated),nt,-7
CC(=O)c1sc(=S)n(CCc2ccc(Cl)cc2)c1C,-10,nt
O=C(Nc1nc(C(=O)N2CCN(c3cccc(C(F)(F)F)c3)CC2)co1)C1CC1,-4,16
O=C(CN1C(=O)C(c2ccc(F)cc2)=NC12CCCCC2)Nc1ccc(F)cc1,-6,12
CC(C(=O)O)N1C(=O)C(=CC=Cc2ccco2)SC1=S (configuration not stated),91*,30
O=[N+]([O-])c1ccc(Cl)c(C[n+]2ccc3ccccc3c2)c1,-2,-6
SMILES,Pf apPOL block,mHTT CaM bind
N#CC(C#N)C(C#N)(C#N)C1CCC/C(=C\c2ccco2)C1=O (configuration not stated),2,99*
COc1cccc(NC(=O)N2CCCc3ccccc32)c1,-11,nt
O=S(=O)(Nc1ccc(Nc2ccccc2)cc1)c1ccc(F)cc1,-3,69*
O=C1C(=O)N(CN2CCN(c3ccc(F)cc3)CC2)c2ccccc21,2,-2
C=CCc1c(C)nc2nc(SCC(=O)Nc3cccc(Cl)c3)nn2c1C,-7,31
Cc1ccc(C(=O)N2CCC(C(=O)N3CCN(c4ccccc4F)CC3)CC2)cc1,57*,6
O=C1CCCC2=C1C(c1cccs1)c1c(nc(SCc3ccccc3F)[nH]c1=O)N2 (configuration not stated),-5,41
O=C(c1ccccn1)N1CCc2c(nc3cc(-c4ccccc4Cl)[nH]n3c2=O)C1,3,13
CC(=O)c1ccc(NC(=O)/C(=C/c2ccco2)NC(=O)c2ccco2)cc1,-6,29
O=C(CSc1nnc(-c2ccco2)c(-c2ccco2)n1)Nc1ccccc1[N+](=O)[O-],-3,74*
CC(=O)n1c(C=Nc2ccc(Cl)cc2)c(O)c2ccccc21,-1,-2
Cc1cccc(CN2CCCn3nc(C(=O)Nc4ccc(F)cc4C)cc3C2=O)c1,74*,6
COc1ccc(CNC(=O)CN2CCN(C(=O)Nc3ccc(F)cc3)CC2=O)cc1,-5,-8
Cc1cc(NC(=O)c2ccncc2)c2cc(Br)ccc2n1,-10,-6
Cc1cc(C)n(-c2ccc(Nc3ccc(NC(=O)c4ccco4)cc3)nn2)n1,-8,67*
Oc1ccc(Cl)cc1C1=NNC(c2ccc3c(c2)OCCO3)C1 (configuration not stated),-3,63*
COc1ccccc1CC(=O)Nc1ccc(OC)c(OC)c1,-9,0
CCc1ccc(OCCN2CCOCC2)cc1,-3,0
CCc1c(C)nc2[nH]nc(-c3ccccc3)n2c1=O,-2,2
CCN(CC)CCCN1C(=O)CCc2c(C)nc(C)nc21,1,-8
